Experimental data published in PMC9911399, “Two distinct binding modes provide the RNA-binding protein RbFox with extraordinary sequence specificity”.
Numbering of substitutions follows the chain as printed; changes in the protein carry UniProt numbers. In all, about 16,000 sequences were measured (“ka relative to ugcaugu”: median about 0.096, highest 2% from about 0.35 on). This is one part of a sample in which the highest values are shown more often than they occur.

B1: AUGCCGC (DNA:RNA)
RNA: GGGAGACCGGAAUUCAGAUUGUCCAUGCCGCUUAAAUCCCGUCGUAGCCACCA
DNA 1: CAATCTGAATTCCGGTCTCCC
DNA 2: TGGTGGCTACGACGGGATT
B2: ACACGGC (DNA:RNA)
RNA: B1 RNA with U26C, G27A, C29G
DNA 1: CAATCTGAATTCCGGTCTCCC
DNA 2: TGGTGGCTACGACGGGATT
B3: UUUUCCC (DNA:RNA)
RNA: B1 RNA with A25U, G27U, C28U, G30C
DNA 1: CAATCTGAATTCCGGTCTCCC
DNA 2: TGGTGGCTACGACGGGATT
B4: GGGACUG (DNA:RNA)
RNA: B1 RNA with A25G, U26G, C28A, G30U, C31G
DNA 1: CAATCTGAATTCCGGTCTCCC
DNA 2: TGGTGGCTACGACGGGATT
B5: UCCAGUU (DNA:RNA)
RNA: GGGAGACCGGAAUUCAGAUUGUCCUCCAGUUUUAAAUCCCGUCGUAGCCACCA
DNA 1: CAATCTGAATTCCGGTCTCCC
DNA 2: TGGTGGCTACGACGGGATT
B6: CGAUCAG (DNA:RNA)
RNA: B1 RNA with A25C, U26G, G27A, C28U, G30A, C31G
DNA 1: CAATCTGAATTCCGGTCTCCC
DNA 2: TGGTGGCTACGACGGGATT
B7: AUUGUAA (DNA:RNA)
RNA: B1 RNA with G27U, C28G, C29U, G30A, C31A
DNA 1: CAATCTGAATTCCGGTCTCCC
DNA 2: TGGTGGCTACGACGGGATT
B8: UUUGUUC (DNA:RNA)
RNA: B1 RNA with A25U, G27U, C28G, C29U, G30U
DNA 1: CAATCTGAATTCCGGTCTCCC
DNA 2: TGGTGGCTACGACGGGATT
B9: GCGCGAC (DNA:RNA)
RNA: B1 RNA with A25G, U26C, C29G, G30A
DNA 1: CAATCTGAATTCCGGTCTCCC
DNA 2: TGGTGGCTACGACGGGATT
B10: UUAAGCC (DNA:RNA)
RNA: B5 RNA with C26U, C27A, U30C, U31C
DNA 1: CAATCTGAATTCCGGTCTCCC
DNA 2: TGGTGGCTACGACGGGATT
B11: CCCGAUC (DNA:RNA)
RNA: B5 RNA with U25C, A28G, G29A, U31C
DNA 1: CAATCTGAATTCCGGTCTCCC
DNA 2: TGGTGGCTACGACGGGATT
B12: CUUCGGU (DNA:RNA)
RNA: B1 RNA with A25C, G27U, C29G, C31U
DNA 1: CAATCTGAATTCCGGTCTCCC
DNA 2: TGGTGGCTACGACGGGATT
B13: AAGGCAA (DNA:RNA)
RNA: B1 RNA with U26A, C28G, G30A, C31A
DNA 1: CAATCTGAATTCCGGTCTCCC
DNA 2: TGGTGGCTACGACGGGATT
B14: AGAUUGC (DNA:RNA)
RNA: B1 RNA with U26G, G27A, C28U, C29U
DNA 1: CAATCTGAATTCCGGTCTCCC
DNA 2: TGGTGGCTACGACGGGATT
B15: UGAUUGA (DNA:RNA)
RNA: B1 RNA with A25U, U26G, G27A, C28U, C29U, C31A
DNA 1: CAATCTGAATTCCGGTCTCCC
DNA 2: TGGTGGCTACGACGGGATT
B16: UGAUGAA (DNA:RNA)
RNA: B5 RNA with C26G, C27A, A28U, U30A, U31A
DNA 1: CAATCTGAATTCCGGTCTCCC
DNA 2: TGGTGGCTACGACGGGATT
B17: AGAAUGC (DNA:RNA)
RNA: B1 RNA with U26G, G27A, C28A, C29U
DNA 1: CAATCTGAATTCCGGTCTCCC
DNA 2: TGGTGGCTACGACGGGATT
B18: AAAAUGC (DNA:RNA)
RNA: B1 RNA with U26A, G27A, C28A, C29U
DNA 1: CAATCTGAATTCCGGTCTCCC
DNA 2: TGGTGGCTACGACGGGATT
B19: UGAAUGA (DNA:RNA)
RNA: B5 RNA with C26G, C27A, G29U, U30G, U31A
DNA 1: CAATCTGAATTCCGGTCTCCC
DNA 2: TGGTGGCTACGACGGGATT
B20: UCGUUCG (DNA:RNA)
RNA: B5 RNA with C27G, A28U, G29U, U30C, U31G
DNA 1: CAATCTGAATTCCGGTCTCCC
DNA 2: TGGTGGCTACGACGGGATT
B21: AGCCUAC (DNA:RNA)
RNA: B1 RNA with U26G, G27C, C29U, G30A
DNA 1: CAATCTGAATTCCGGTCTCCC
DNA 2: TGGTGGCTACGACGGGATT
B22: CCUGUCC (DNA:RNA)
RNA: B1 RNA with A25C, U26C, G27U, C28G, C29U, G30C
DNA 1: CAATCTGAATTCCGGTCTCCC
DNA 2: TGGTGGCTACGACGGGATT
B23: GAUUAGG (DNA:RNA)
RNA: B1 RNA with A25G, U26A, G27U, C28U, C29A, C31G
DNA 1: CAATCTGAATTCCGGTCTCCC
DNA 2: TGGTGGCTACGACGGGATT
B24: CGCAGCG (DNA:RNA)
RNA: B5 RNA with U25C, C26G, U30C, U31G
DNA 1: CAATCTGAATTCCGGTCTCCC
DNA 2: TGGTGGCTACGACGGGATT
B25: AUUGCCU (DNA:RNA)
RNA: B1 RNA with G27U, C28G, G30C, C31U
DNA 1: CAATCTGAATTCCGGTCTCCC
DNA 2: TGGTGGCTACGACGGGATT
B26: UGGCCUC (DNA:RNA)
RNA: B1 RNA with A25U, U26G, G30U
DNA 1: CAATCTGAATTCCGGTCTCCC
DNA 2: TGGTGGCTACGACGGGATT
B27: UGUAGCC (DNA:RNA)
RNA: B5 RNA with C26G, C27U, U30C, U31C
DNA 1: CAATCTGAATTCCGGTCTCCC
DNA 2: TGGTGGCTACGACGGGATT
B28: CAUUGCC (DNA:RNA)
RNA: B1 RNA with A25C, U26A, G27U, C28U, C29G, G30C
DNA 1: CAATCTGAATTCCGGTCTCCC
DNA 2: TGGTGGCTACGACGGGATT
B29: UGUUGCC (DNA:RNA)
RNA: B5 RNA with C26G, C27U, A28U, U30C, U31C
DNA 1: CAATCTGAATTCCGGTCTCCC
DNA 2: TGGTGGCTACGACGGGATT
B30: UGCUGCC (DNA:RNA)
RNA: B5 RNA with C26G, A28U, U30C, U31C
DNA 1: CAATCTGAATTCCGGTCTCCC
DNA 2: TGGTGGCTACGACGGGATT
B31: UUGCCUG (DNA:RNA)
RNA: B1 RNA with A25U, G30U, C31G
DNA 1: CAATCTGAATTCCGGTCTCCC
DNA 2: TGGTGGCTACGACGGGATT
B32: UGCCUCC (DNA:RNA)
RNA: B1 RNA with A25U, U26G, G27C, C29U, G30C
DNA 1: CAATCTGAATTCCGGTCTCCC
DNA 2: TGGTGGCTACGACGGGATT
B33: UGCCUUG (DNA:RNA)
RNA: B5 RNA with C26G, A28C, G29U, U31G
DNA 1: CAATCTGAATTCCGGTCTCCC
DNA 2: TGGTGGCTACGACGGGATT
B34: UGGCCUG (DNA:RNA)
RNA: B1 RNA with A25U, U26G, G30U, C31G
DNA 1: CAATCTGAATTCCGGTCTCCC
DNA 2: TGGTGGCTACGACGGGATT
B35: AUUUGCC (DNA:RNA)
RNA: B1 RNA with G27U, C28U, C29G, G30C
DNA 1: CAATCTGAATTCCGGTCTCCC
DNA 2: TGGTGGCTACGACGGGATT
B36: UGUGGCC (DNA:RNA)
RNA: B5 RNA with C26G, C27U, A28G, U30C, U31C
DNA 1: CAATCTGAATTCCGGTCTCCC
DNA 2: TGGTGGCTACGACGGGATT

target: T1, RBFOX1 RRM RbFoxmut (Fox-RRM*) (Homo sapiens, UniProt Q9NWB1 109-208, R118D;E147R;N151S;E152T); experiment: EMSA; HiTS-Eq, 1 nM pool, 10 min; buffer printed only for the single-RNA assays: 10 mM Tris pH 7.5, 150 mM NaCl, 3.4 mM EDTA, 0.001% NP-40, 30 C; conditions: tags: His6 N-terminal (pET28a); label: 5' 32P
T1 sequence: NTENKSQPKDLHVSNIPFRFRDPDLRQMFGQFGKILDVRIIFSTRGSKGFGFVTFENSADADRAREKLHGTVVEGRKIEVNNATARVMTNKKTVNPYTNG
Method in brief: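 Purified wild-type or mutant RbFox RRM at increasing concentrations was equilibrated with 1 nM of 5′-radiolabelled RNA carrying 7 randomized nucleotides for 10 min in 50 µL. Unbound RNA was separated by 8% native PAGE and sequenced. Relative association constants came from read-count changes of each RNA species compared with the control reaction, normalised to the cognate motif.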

Binder | binding signal
B1 | 0.11 KA relative to UGCAUGU
B2 | 0.115 KA relative to UGCAUGU
B3 | 0.0312 KA relative to UGCAUGU
B4 | 0.266 KA relative to UGCAUGU
B5 | 0.0717 KA relative to UGCAUGU
B6 | 0.0789 KA relative to UGCAUGU
B7 | 0.154 KA relative to UGCAUGU
B8 | 0.0935 KA relative to UGCAUGU
B9 | 0.0897 KA relative to UGCAUGU
B10 | 0.106 KA relative to UGCAUGU
B11 | 0.0576 KA relative to UGCAUGU
B12 | 0.095 KA relative to UGCAUGU
B13 | 0.061 KA relative to UGCAUGU
B14 | 0.14 KA relative to UGCAUGU
B15 | 0.209 KA relative to UGCAUGU
B16 | 0.122 KA relative to UGCAUGU
B17 | 0.408 KA relative to UGCAUGU
B18 | 0.0633 KA relative to UGCAUGU

Binder | binding signal
B19 | 0.46 KA relative to UGCAUGU
B20 | 0.218 KA relative to UGCAUGU
B21 | 0.0767 KA relative to UGCAUGU
B22 | 0.074 KA relative to UGCAUGU
B23 | 0.0809 KA relative to UGCAUGU
B24 | 0.135 KA relative to UGCAUGU
B25 | 0.108 KA relative to UGCAUGU
B26 | 0.106 KA relative to UGCAUGU
B27 | 0.141 KA relative to UGCAUGU
B28 | 0.374 KA relative to UGCAUGU
B29 | 0.296 KA relative to UGCAUGU
B30 | 0.298 KA relative to UGCAUGU
B31 | 0.377 KA relative to UGCAUGU
B32 | 0.155 KA relative to UGCAUGU
B33 | 1.27 KA relative to UGCAUGU
B34 | 0.359 KA relative to UGCAUGU
B35 | 0.257 KA relative to UGCAUGU
B36 | 0.263 KA relative to UGCAUGU
